Screening data: PubChem, several laboratories
The list is not random: actives were taken first. Their share in the collection is about 1.3%.
eLon inh: inhibitors of E. coli Lon protease, primary screen, biochemical, fluorescence polarization | purified E. coli Lon protease | inhibition, % at 7.94 µM | 360,000 compounds, 0.42% hits; in the data active means inhibition above about 13%, passing the limit was not always enough;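 further: 0% = enzyme with probe and DMSO and 100% = no enzyme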
EBV gp42 block: Epstein-Barr virus gp42 inhibitors, primary screen, biochemical, uHTS, fluorescence polarization | Glycoprotein 42 (Epstein-Barr virus (strain AG876)), Q1HVG2 | Fluorescence polarization binding assay, mP read-out | inhibition, % (tested at 21.74 µM) | 220,000 compounds, 0.42% hits; in the data active means inhibition above about 50%
Target sequence (Q1HVG2 whole entry, looked up): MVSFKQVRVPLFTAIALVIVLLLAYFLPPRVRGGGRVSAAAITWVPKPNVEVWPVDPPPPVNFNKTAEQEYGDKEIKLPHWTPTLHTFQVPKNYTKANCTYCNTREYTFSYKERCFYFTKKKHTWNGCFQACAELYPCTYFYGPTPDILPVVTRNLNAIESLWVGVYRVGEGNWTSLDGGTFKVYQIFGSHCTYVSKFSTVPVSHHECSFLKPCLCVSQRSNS
GLD-1 RNA inh: GLD-1/TGE RNA complex disruptors, primary screen, biochemical, fluorescence polarization; inhibition, % at 5.96 µM; Female germline-specific tumor suppressor gld-1 (Caenorhabditis elegans), Q17339; 320,000 compounds, 0.44% hits; AID 2280, 2010; purified GLD-1 + fluorescein TGE RNA;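 active means percent inhibition above a per-plate cutoff, the plate mean of test compounds plus 3 SD, cut at about 30% in these data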;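 further: 0% = DMSO wells with GLD-1 and probe and 100% = wells lacking GLD-1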
Bcl-xL primary: inhibitors of human Bcl-xL, primary screen, biochemical, fluorescence polarization, HTS. Bcl-2-like protein 1 (Homo sapiens), Q07817. GST-Bcl-xL / FITC-Bim BH3 peptide fluorescence polarization. inhibition, % at 10.9 µM. 320,000 compounds, 0.7% hits;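 active means inhibition above the mean of all tested compounds plus 3 SD, cutoff set per campaign, cut at about 30% in these data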;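 further: 0% = DMSO wells and 100% = unlabeled Bim-BH3 peptide competitor; inhibitors lower millipolarization by displacing the labeled peptide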
Target sequence (Q07817 whole entry, looked up): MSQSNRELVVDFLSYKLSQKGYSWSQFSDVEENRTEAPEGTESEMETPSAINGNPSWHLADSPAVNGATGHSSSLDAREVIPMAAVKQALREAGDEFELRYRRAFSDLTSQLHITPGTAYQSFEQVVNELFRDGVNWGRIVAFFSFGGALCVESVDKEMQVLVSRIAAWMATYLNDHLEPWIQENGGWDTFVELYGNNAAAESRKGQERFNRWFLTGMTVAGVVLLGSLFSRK
MEX-5 binding: MEX-5 zinc finger RNA-binding disruptors – biochemical, C. elegans, fluorescence polarization, MLPCN library, primary screen; Zinc finger protein mex-5 (Caenorhabditis elegans), Q9XUB2; MEX-5/FITC-TCR2 RNA binding; stronger effect = lower value; activity score (negative = inhibition of binding), % at 10 µM; 300,000 compounds, 0.38% hits;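 active means inhibition past about -25% in most replicates, and total fluorescence under double the plate's negative control median, limit read from the data; inconclusive means replicates evenly split on the limit, or fluorescence at least double controls; inactive means too little inhibition in most replicates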;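 further: 0% = DMSO and -100% = 5 µM competing unlabeled TCR2 RNA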
eLon confirm: E. coli Lon protease inhibitor retest, confirmation, biochemical, fluorescence polarization. shares compounds with eLon inh. purified E. coli Lon. inhibition, % at 7.94 µM. 1,400 compounds, 31% hits. AID 602230, 2012; in the data active means inhibition above about 16%;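 further: 0% = enzyme with probe and DMSO and 100% = no enzyme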
* marks the source's active call; other numbers are inactive results; ? = inconclusive; nt = no result given; + = active, no number.

SMILES	eLon inh	EBV gp42 block	GLD-1 RNA inh	Bcl-xL primary	MEX-5 binding	eLon confirm
CC(C)c1onc(C(=O)N2CCN(c3ccc(F)cc3)CC2)c1[N+](=O)[O-]	-5.2	nt	3.8	7.7	1.0	nt
O=S(=O)(c1cccs1)N1CN(Cc2cccs2)c2nc3ccccc3nc21	17.8*	-34.0	2.9	2.3	-2.1	-33.7
CCOc1ccc(C2C(C#N)=C(N)N3C(=C2C#N)Sc2ccccc23)cc1 (stereo unspecified)	-35.9	nt	-13.5	-2.6	-1.7	nt
COc1ccc(C(=O)NCCn2ccc3ccccc32)cc1OC	0.0	-11.1	1.9	0.5	-0.7	nt
Cc1cc(C)c(S(=O)(=O)NC2CCN(Cc3ccccc3)CC2)c(C)c1	-9.1	-17.3	8.9	3.0	2.6	nt
CCOC(=O)/C(C#N)=C\c1cc(C)n(-c2ccccc2)c1C	-2.0	-6.8	3.5	-1.3	-5.1	nt
O=C(CNC(=O)c1ccc(Br)cc1)OCC(=O)c1ccccc1	4.8	nt	nt	nt	-0.9	nt
Oc1c(N=Nc2ccc(F)cc2)ccc2ccccc12	-2.4	nt	5.9	6.9	2.6	nt
CCc1nc2ccc(C(=O)NCCCN3CCCC3=O)cn2c1N(CC)C(C)=O	-3.1	nt	nt	nt	nt	nt
Cn1c(=O)n(CC(=O)N2CCN(c3nnc(-c4ccccc4)c4ccccc34)CC2)c2ccccc21	6.2	-1.5	3.2	5.5	-2.5	nt
CC1=NN(C(=S)Nc2ccccc2)C(c2ccccc2)C1 (stereo unspecified)	83.6*	-23.0	3.9	-0.1	-3.3	8.9
O=C1CC2(CCCCC2)CC(=O)N1CCc1ccccc1	-1.9	nt	nt	nt	nt	nt
Cc1ccc(C2C(C(=O)c3cccs3)=C(O)C(=O)N2c2nnc(C)s2)cc1 (stereo unspecified)	29.3*	123.0*	101.5*	96.0*	-67.0*	60.7*
CCOc1ccc(C(=O)N[C@H](C(=O)Nc2ccccc2OC)C(C)C)cc1	4.7	nt	2.0	0.6	0.4	nt
Cc1ccc(/C=C(\C#N)C(=O)N2CCCC2)c(C)c1	-1.1	5.6	4.9	4.2	-0.6	nt
Cc1cc(C)c2nc(N(CCN(C)C)C(=O)c3ccc4ccccc4c3)sc2c1	20.1*	nt	-0.1	-2.3	-1.1	-4.0
O=[N+]([O-])c1ccc(Nc2nc(N3CCOCC3)nc(N3CCOCC3)n2)cc1	17.2*	nt	-1.6	1.8	-0.4	-1.8
Cc1ccc(S(=O)(=O)N2CCn3cccc3C2C)cc1 (stereo unspecified)	20.6*	nt	6.7	10.8	nt	-5.2
COc1ccc(C(=Cc2ccccc2[N+](=O)[O-])C(=O)O)cc1	-12.0	nt	nt	nt	nt	nt
CN(CC(=O)Nc1ccccc1Cl)C1CCCCC1	13.1	nt	-2.0	8.4	-0.8	nt
CC(C)(/C=N/NC(=O)CSCc1ccccc1Cl)CCC#N	1.6	3.4	5.4	0.3	-1.7	nt
CCOC(=O)N1CCC(=NNc2ccc(S(N)(=O)=O)cc2[N+](=O)[O-])CC1	5.7	-0.5	0.2	2.5	-0.4	nt
O=C(CCC1CCCC1)NC1CCCCC1	15.3*	-15.4	-6.5	-1.0	1.8	-1.4
Cc1ccc(C2N(c3ccccc3)C(=O)N3CCCN23)cc1 (stereo unspecified)	36.0*	3.5	-2.6	3.1	-0.9	-11.0
Cc1ccc2c(c1)CCCN2CC(=O)N(C)c1c(N)n(Cc2ccccc2)c(=O)[nH]c1=O	146.1*	nt	15.0	121.6*	nt	-69.0
SMILES	eLon inh	EBV gp42 block	GLD-1 RNA inh	Bcl-xL primary	MEX-5 binding	eLon confirm
OCC1(Cc2cccc(C(F)(F)F)c2)CCN(Cc2cc3ccccc3o2)CC1	12.3*	-7.6	1.0	4.7	0.6	-6.7
CCOc1ccccc1OCC(=O)NN=C1CCCC(=O)C1	35.9*	nt	0.0	nt	nt	3.6
COc1ccc(C(=O)N=C2SC3CS(=O)(=O)CC3N2c2ccccc2)cc1OC (stereo unspecified)	19.4*	nt	6.4	3.9	-2.2	1.0
CC(C)C[C@@H](CN1CCC[C@H]1CN1C(=O)C(=O)NC[C@@H]1Cc1ccc(O)cc1)N1C[C@H](Cc2ccccc2)N(CCc2ccccc2)C(=O)C1=O	10.8*	nt	nt	nt	nt	-0.8
COc1ccc(S(=O)(=O)N2CN(Cc3ccco3)c3nc4ccccc4nc32)cc1	28.0*	21.2	7.8	9.1	-0.2	-10.6
Cc1c([N+](=O)[O-])nnn1-c1cc(Cl)cc(Cl)c1	27.5*	-9.8	-6.6	4.2	3.1	0.9
CCOC(=O)c1c(-c2ccccc2)c(C(C)=O)c(=O)n(C)c1C	-0.9	-3.6	5.8	1.3	1.9	nt
CC(C)[C@H](NC(=O)OC(C)(C)C)C(=O)N1CCC(C(=O)N[C@@H](C)C(=O)Nc2ccc(F)cc2)CC1	19.5*	nt	1.9	4.4	-0.9	-4.5
CCOC(=O)CCNC(=O)N1CCCC(N(C)CCc2ccc(OC)c(OC)c2)C1 (stereo unspecified)	0.4	nt	2.0	4.2	-1.8	nt
COc1c(O)cccc1[C@H](O)C1CCN(CCc2ccc(F)cc2)CC1	70.7*	nt	66.5*	49.5*	-38.5*	13.4
CNc1cncc(-c2ccc(OCCCN(C)C)nc2)n1	0.1	nt	nt	nt	nt	nt
COc1cc(C(=O)OCC(=O)N2CCOCC2)c([N+](=O)[O-])cc1OC	18.2*	nt	4.9	5.7	0.3	-4.2
O=S(=O)(NC1CCCC1)c1ccc(S(=O)(=O)NC2CCCC2)cc1	6.1	-1.6	4.3	2.0	-1.0	nt
N#Cc1ccccc1NC(=O)COC(=O)c1ccc(F)cc1F	16.5*	nt	-0.6	2.4	0.9	-3.7
CCc1nc(NCCCCCO)c2nnn(Cc3ccccc3F)c2n1	-3.8	11.6	1.9	4.6	-1.3	nt
CCOC(=O)/C=c1\s/c(=C\c2ccc(C)cc2)c(=O)n1CC(=O)NCc1ccco1	24.0*	-30.4	3.1	8.8	-2.6	-1.6
CN1CC=C2C(C#N)=C(N)C(C#N)(C#N)[C@H](c3cccc(Cl)c3)C2C1 (stereo partly specified)	23.4*	58.5*	78.8*	104.4*	-59.3*	16.7*
COc1cccc2c1C(=O)c1c(O)c3c(c(O)c1C2=O)C[C@@](O)(C(C)=O)C[C@@H]3O[C@H]1C[C@H](N)[C@H](O)[C@H](C)O1	+	+	nt	nt	nt	+
CC(C)OC(=O)/C(C#N)=C/c1c[nH]c2ccccc12	11.9	17.0	6.0	2.8	-0.5	nt
O=C(Oc1ccc2c(c1)O/C(=C\c1ccncc1)C2=O)c1ccccc1	24.4*	-1.8	75.4*	80.6*	-9.6	31.6*
